{"source": "PubChem BioAssay"}
{"biological_target": "Albumin (Bos taurus) (UniProt P02769)", "sequence (P02769 whole entry, looked up)": "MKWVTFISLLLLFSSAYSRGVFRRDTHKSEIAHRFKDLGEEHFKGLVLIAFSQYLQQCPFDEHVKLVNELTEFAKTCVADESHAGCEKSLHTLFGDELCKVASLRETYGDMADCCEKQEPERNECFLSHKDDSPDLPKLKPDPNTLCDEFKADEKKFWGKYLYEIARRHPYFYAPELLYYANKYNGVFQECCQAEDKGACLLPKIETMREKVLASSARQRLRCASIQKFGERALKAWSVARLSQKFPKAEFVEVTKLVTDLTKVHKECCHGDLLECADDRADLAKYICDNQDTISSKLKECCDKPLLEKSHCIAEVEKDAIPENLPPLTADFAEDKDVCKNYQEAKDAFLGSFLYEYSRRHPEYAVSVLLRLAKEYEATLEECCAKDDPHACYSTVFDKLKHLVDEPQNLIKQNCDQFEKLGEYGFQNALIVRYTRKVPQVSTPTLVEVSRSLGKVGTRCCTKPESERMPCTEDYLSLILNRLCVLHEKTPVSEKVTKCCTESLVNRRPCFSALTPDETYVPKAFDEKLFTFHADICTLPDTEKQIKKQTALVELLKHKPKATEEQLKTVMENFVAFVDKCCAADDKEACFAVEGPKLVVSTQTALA", "assay": "bovine serum albumin binders on microarray, profiling panel, artefact control for SMM control protein annotation, biochemical, small-molecule microarray, Alexa647 label, 635/667 nm fluorescence (AID 1118);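 also: score merges 667 nm emission intensity and signal-to-noise per printed compound spot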", "conditions": "BSA-A647 binding, fluorescence 635 nm, higher = more signal"}
{"smiles": "COc1cc(CO)ccc1OC(C)=O", "composite z-score": 0.344}
{"smiles": "COc1ccc(C#Cc2ccc3c(c2)[C@]2(C(=O)N3)[C@H](c3ccc(O)cc3)N3[C@H](c4ccccc4)[C@H](c4ccccc4)OC(=O)[C@H]3[C@@H]2C(=O)N2CCCCCCC2)cc1", "composite z-score": 0.814}
{"smiles": "CN1C=C(C(=O)OCCS(C)(=O)=O)C(C(=O)OCCS(C)(=O)=O)=CC(CCCO)=CC1C1CC1", "note": "(stereo unspecified)", "composite z-score": 0.846}
{"smiles": "COCCOC(=O)N1C(=O)[C@@]2(c3cc(C#CCC(C(=O)OC)C(=O)OC)ccc31)[C@H](c1ccc(O)cc1)N1[C@H](c3ccccc3)[C@H](c3ccccc3)OC(=O)[C@H]1[C@@H]2C(N)=O", "composite z-score": 0.47}
{"smiles": "COc1ccc(NN2C(C(O)c3ccc(OC)c(OCc4ccccc4)c3)C=CC3C(=O)N(C4CCCCC4)C(=O)C32)cc1", "note": "(stereo unspecified)", "composite z-score": 0.976}
{"smiles": "CC(C)N1CC=CC23O[C@@H]4C=CCOC(=O)[C@@H]4[C@H]2C(=O)N(CCO)[C@@H]3C1=O", "note": "(stereo partly specified)", "composite z-score": -0.0355}
{"smiles": "O=C1c2ccccc2[C@@]2(Cc3ccccc3N(Cc3ccccc3)C2=O)[C@H](c2ccc(CO)cc2)N1C1CCCCC1", "composite z-score": -0.841}
{"smiles": "CO[C@H]1O[C@H](CO)[C@@H](OC(=O)Nc2ccc3c(c2)OCO3)[C@H](OC(=O)Nc2ccccc2)[C@H]1OC(=O)Nc1ccccc1", "composite z-score": -0.21}
{"smiles": "CC(C)C[C@@H]1NC(=O)[C@@H]2C[C@H](C(=O)NCCCCCC[N+](C)(C)C)[C@H](c3ccc(O)cc3)N2C1=O", "composite z-score": -0.0787}
{"smiles": "N#Cc1ccc(NN2C(C(O)C3CCCCC3)C=CC3C(=O)N(c4ccccc4)C(=O)C32)cc1", "note": "(stereo unspecified)", "composite z-score": 0.919}
{"smiles": "O=c1oc(-c2ccccc2)nc2cc(Br)ccc12", "composite z-score": -0.163}
{"smiles": "COC(=O)[C@@]1(Cc2ccc(OC)cc2)[C@H]2c3cc(C(=O)N(C)C)n(Cc4c(OC)[nH]cc(C)c4=O)c3C[C@H]2CN1C(=O)c1ccccc1", "composite z-score": 0.589}
{"smiles": "CC(C)NC(=O)[C@@H]1c2ccccc2C(=O)N(Cc2ccccc2)[C@H]1c1ccc(CO)cc1", "composite z-score": -0.113}
{"smiles": "O=C1C=CC(=O)[C@@H]2CC(COc3ccccc3)=C3[C@@H](CCc4ccccc4)OB(O)C[C@@H]3[C@H]12", "composite z-score": -0.182}
{"smiles": "C=CCC(OC(C)=O)[C@@H]1[C@@H](N(Cc2cccc3ccccc23)C(=O)c2cccc3ccccc23)c2cc(OCCCO)ccc2N1C(=O)c1ccc2ccccc2n1", "note": "(stereo partly specified)", "composite z-score": -0.0648}
{"smiles": "O=C1[C@]2(CO)C=C(Br)[C@@H](C[C@@H]2c2ccccc2)[C@@]12CO2", "composite z-score": -0.102}
{"smiles": "COCC1=C2[C@@H](CCc3ccccc3)OB(O)C[C@@H]2[C@@H]2C(=O)N(Cc3ccccc3)C(=O)[C@@H]2C1", "composite z-score": 0.818}
{"smiles": "CCOC(=O)C1=CC[C@@H](c2ccccc2)N(S(=O)(=O)c2ccc(C)cc2)[C@H]1C(=O)OCC", "composite z-score": 0.744}
{"smiles": "Cc1ccccc1C(O)C1C=CC2C(=O)N(C)C(=O)C2N1Nc1ccccc1", "note": "(stereo unspecified)", "composite z-score": 1}
{"smiles": "C=CCC(OC(C)=O)[C@@H]1[C@@H](N(Cc2ccc(-c3ccccc3)cc2)C(=O)Cc2ccc(OC)cc2)c2cc(OCCCO)ccc2N1C(=O)c1ccc2ccccc2n1", "note": "(stereo partly specified)", "composite z-score": 0.0184}
{"smiles": "CCN(CC)c1ccc(N2CC=CC34O[C@@H]5C=CCCOC(=O)C5[C@H]3C(=O)N(CCCCCO)[C@@H]4C2=O)cc1", "note": "(stereo partly specified)", "composite z-score": -0.515}
{"smiles": "C[C@]1(C(=O)NCc2ccccc2)c2ccccc2C(=O)N(Cc2ccc(OC(F)(F)F)cc2)[C@H]1c1ccc(CO)cc1", "composite z-score": -0.125}
{"smiles": "CC(=O)Nc1cc(Br)ccc1C(=O)O", "composite z-score": 0.782}
{"smiles": "COC(=O)C[C@H]1O[C@]2(C(=O)N(Cc3ccccc3)c3ccc(NC(C)=O)cc32)[C@@H](C)[C@@H]1[Si](C)(C)c1ccc(OC)cc1", "composite z-score": 0.298}
{"smiles": "COCCOC(=O)N1C(=O)[C@@]2(c3cc(C#CCC(C(=O)OC)C(=O)OC)ccc31)[C@H](C(=O)N1CCN(c3ncccn3)CC1)[C@H]1C(=O)O[C@H](c3ccccc3)[C@H](c3ccccc3)N1[C@@H]2c1ccc(OCCO)cc1", "composite z-score": 0.727}
{"smiles": "O=c1cccc(C=Cc2ccccc2)o1", "composite z-score": -0.828}
{"smiles": "CCCCC(CC)C(O)C1C=CC2C(=O)N(c3ccccc3)C(=O)C2N1Nc1ccccc1", "note": "(stereo unspecified)", "composite z-score": 0.83}
{"smiles": "COc1ccc([Si](C)(C)[C@@H]2[C@@H](CC(=O)N(CCO)Cc3ccccc3)O[C@]3(C(=O)N(C)c4ccccc43)[C@H]2C)cc1", "composite z-score": 0.751}
{"smiles": "CC(C)C[C@@H]1NC(=O)[C@H]2C[C@@H](C(=O)NCCCCCNC(=O)CS)[C@@H](c3cccc(OCCO)c3)N2C1=O", "composite z-score": 0.258}
{"smiles": "O=C(OCCF)C1=CCC(c2cccc(Cl)c2)O1", "note": "(stereo unspecified)", "composite z-score": 0.374}
{"smiles": "O=C(O)[C@@]1(Cc2ccccc2)N=C(c2ccc(OCCCO)cc2)O[C@H]1c1ccccc1", "composite z-score": 0.32}
